Compound activity (PubChem BioAssay)
Rows were chosen to be rich in hits. Some 3.1% of all compounds tested hit in one or more screens of this group.
Mac1 fbg enh: enhancers of human CD11b/CD18 binding to fibrinogen; P05107+P11215; K562 CD11b/CD18 adhesion to fibrinogen, ATPlite luminescence; activation, % at 10 µM; 93,000 tested, 0.07% active; AID 1499;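 active means 10 µM primary screen giving 50% or more activity, confirmed by 40% or more on retest at that dose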
CD11b adhes inh: inhibitors of human CD11b/CD18 binding to fibrinogen. 93,000 tested, 0.54% active. P05107+P11215. inhibition, % at 10 µM. K562 CD11b/CD18 adhesion to fibrinogen, ATPlite luminescence; Mn2+ added to activate the integrin;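 active means primary inhibition of 50% or more at 10 µM, then 40% or more on retest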
ERa SRC1 pot: enhances coactivator binding to human estrogen receptor alpha | P03372 | AID 639 | 86,000 tested, 1.3% active | TR-FRET ERalpha-LBD/SRC-Cy5 coactivator binding, 2 h; 100 = basal binding, no effect | coactivator binding (% of control), % at 25.6 µM; in the data active means activity above about 200%;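 further: binding measured in presence of low estradiol as agonist stimulus; 0% = peptide alone without receptor and 100% = receptor with peptide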
ERb coact inh: blocks coactivator binding to human estrogen receptor beta. TR-FRET ER-beta LBD / SRC1-Cy5 peptide binding; receptor agonist-loaded with 1 µM estradiol. inhibition, % at 25.6 µM. 86,000 tested, 1.3% active;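 active means compounds whose percent inhibition of the receptor-coactivator binding signal exceeds about 50% in the single-dose screen, limit read from the data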;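 further: 0% = receptor plus peptide wells without compound and 100% = peptide-only wells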
Target sequence (Q92731 whole entry, looked up, the tested form may be a part): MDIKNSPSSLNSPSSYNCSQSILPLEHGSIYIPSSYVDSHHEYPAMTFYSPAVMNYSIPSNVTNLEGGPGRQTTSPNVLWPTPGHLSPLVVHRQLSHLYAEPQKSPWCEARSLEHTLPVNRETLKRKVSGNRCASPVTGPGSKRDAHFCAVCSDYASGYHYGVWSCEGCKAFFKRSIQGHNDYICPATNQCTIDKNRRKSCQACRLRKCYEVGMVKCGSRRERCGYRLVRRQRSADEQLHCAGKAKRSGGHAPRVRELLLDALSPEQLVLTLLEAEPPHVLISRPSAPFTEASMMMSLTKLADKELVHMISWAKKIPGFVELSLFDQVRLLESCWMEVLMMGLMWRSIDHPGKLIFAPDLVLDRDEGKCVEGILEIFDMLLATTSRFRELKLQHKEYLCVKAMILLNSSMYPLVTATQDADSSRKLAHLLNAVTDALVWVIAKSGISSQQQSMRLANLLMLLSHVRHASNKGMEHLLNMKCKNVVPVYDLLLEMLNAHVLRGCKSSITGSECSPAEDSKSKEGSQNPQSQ
ERa SRC1 inh: ER-alpha (human) coactivator binding inhibition. P03372. 86,000 tested, 1.7% active. inhibition, % at 25.6 µM. AID 629. TR-FRET ER-alpha LBD / SRC-1 peptide, estradiol-bound; in the data active means inhibition above about 50%;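 further: 0% = receptor plus peptide control and 100% = peptide only without receptor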
Numbers without * were called inactive; x = not tested or not shown; [ ] = dose if it differs, or a comment.

SMILES | Mac1 fbg enh | CD11b adhes inh | ERa SRC1 pot | ERb coact inh | ERa SRC1 inh
N#Cc1ccc(-n2nccc2-c2cnc3n(c2=O)CCS3)cc1 | -5 | 6 | 112 | -7 | -6
COc1ccc(C(=O)OCC(=O)NCc2ccco2)cc1OC | 6 | -11 | 60 | 41 | 68*[fluorescence artefact?]
Cc1nc(SCC(=O)Nc2ccc(C)c(F)c2)c2oc3ccccc3c2n1 | 4 | -9 | 840*[fluorescence artefact?] | -38 | -35
O=C(Cn1nnc(-c2ccccc2)n1)NCc1ccco1 | -5 | -10 | 87 | 1 | 5
CCOc1ccccc1C(=O)Nc1ccc2nc(N3CCN(c4ncccn4)CC3)cc(C)c2c1 | x | x | 303*[fluorescence artefact?] | 35 | 73*
CCC(Sc1nc2cc(OC)c(OC)cc2c2nc(C)nn12)C(=O)NCc1ccco1 (centres undefined) | x | x | 132 | 47 | 50*[fluorescence artefact?]
Cc1ccc(N(C(=O)C2CCC(=O)N2)C2(C(=O)NC3CCCC3)CCCCC2)cc1 (centres undefined) | -4 | 8 | 88 | -4 | -4
Cc1cc(N2CCC(C)CC2)nc2cccc(O)c12 | 0 | 48 | 550*[fluorescence artefact?] | -3 | -11
CN(C)C(=O)Cn1c(SCC(=O)N2CCCc3ccccc32)nc2ccccc21 | 2 | 0 | 829*[fluorescence artefact?] | -14 | 21
Cc1c(NC(=O)CSc2nc3ccccc3s2)c(=O)n(-c2ccccc2)n1C | -2 | -30 | 98 | -17 | 4
c1cncc(-c2nc(Oc3ccc(-c4nnco4)cc3)c3c4c(sc3n2)CCCC4)c1 | 16 | -15 | 258*[fluorescence artefact?] | 5 | 18
N#Cc1cn(-c2ccccc2)nc1-c1cc2ccccc2oc1=O | -1 | -1 | 212*[fluorescence artefact?] | -10 | 0
CCn1nnc(NC(=O)c2ccc(-c3ccc(Cl)cc3)o2)n1 | 2 | -7 | 96 | 0 | 4
Cc1occc1-c1nnc(SCc2cc(=O)n3cc(Br)ccc3n2)n1C | 1 | -4 | 121 | 53* | 61*
Clc1ccc(CSc2nnc(-c3cccnc3)o2)cc1 | -3 | 5 | 105 | -8 | -4
CCn1nnc(-c2ccccc2NS(=O)(=O)c2ccc(S(=O)(=O)N(C)C3CCCCC3)cc2)n1 | 7 | -4 | 111 | 3 | 6
CCC(C)NS(=O)(=O)c1ccc(OCC(=O)N2CCCCC2)cc1 (centres undefined) | -2 | 16 | 107 | -3 | -3
Cc1ccc2cc3cc(C(=O)NCCCN4CCCCCC4)oc3nc2c1 | -4 | -22 | 105 | 26 | 58*[fluorescence artefact?]
COC(=O)c1cc(NC(=O)Cn2c(=O)cnc3ccccc32)cc(C(=O)OC)c1 | 22 | 5 | 80 | 25 | 55*
COc1ccc(-c2nc(Cn3c(SCc4cccc(F)c4)nc4ccncc43)c(C)o2)cc1OC | 47 | 14 | 237* | 36 | 9
CC(=O)Nc1ccc(-c2nnc(SCC(=O)NCc3ccco3)n2C)cc1 | 0 | -5 | 91 | -2 | 3
CCOC(=O)c1c(NC(=O)CSc2nnc(-c3cccnc3)o2)sc(C(C)=O)c1C | 2 | 1 | 204*[fluorescence artefact?] | 16 | 20
Cc1cccn2c(=O)c3cc(C(=O)NCc4ccco4)c(=N)n(CCc4ccccc4)c3nc12 | x | x | 55 | 59* | 93*[fluorescence artefact?]
COC(=O)c1ccc(Sc2ccccc2NS(=O)(=O)c2ccc(OC)cc2)nc1 | -3 | -4 | x | x | x
O=C1c2ccccc2C(=O)N1Cc1nc2ccccc2c(=O)n1CCCn1ccnc1 | 1 | -11 | 102 | 8 | 1
SMILES | Mac1 fbg enh | CD11b adhes inh | ERa SRC1 pot | ERb coact inh | ERa SRC1 inh
Cc1ccc(-c2nc(SCC(=O)N(C)C3CCS(=O)(=O)C3)[nH]c2-c2ccc(C)cc2)cc1 (centres undefined) | -5 | 2 | x | x | x
Cc1nn(C(=O)c2ccco2)c(C)c1CN1C(=O)c2ccccc2C1=O | 3 | -5 | 200*[fluorescence artefact?] | 8 | 28
COc1ccc(-n2c(SCC(=O)Nc3cc(C)on3)nc3c(c2=O)SCC3)cc1 | x | x | 109 | -1 | -11
C=CCn1c(COc2ccc(F)cc2)nnc1SCC(=O)NC(=O)NCc1ccco1 | -6 | 11 | 70 | 46 | 71*[fluorescence artefact?]
CN1CCN(CCN2CCn3c2nc2ccccc23)CC1 | -4 | 7 | 93 | 6 | -3
Cc1ccc(S(=O)(=O)N2CCN(C(=O)CSc3ncc(C(F)(F)F)cc3Cl)CC2)cc1 | -3 | -4 | 94 | 1 | 69*
O=C1c2ccccc2C(=O)N1CCCCN(C(=O)c1cc([N+](=O)[O-])ccc1Cl)c1ccc(Cl)cc1 | 0 | 5 | x | x | x
CN(C)c1ccc(O)c2c1CC1CC3[C@@H](N(C)C)C(=O)C(C(N)=O)=C(O)[C@]3(O)C(=O)C1=C2O (some centres undefined) | x | x | 2 | 100*[fluorescence artefact?] | 98*[fluorescence artefact?]
Oc1ccccc1-c1nnc(SCCN2CCOCC2)n1Cc1ccccc1 | -3 | 2 | 86 | 59* | 26
Cc1ccc(-c2cc(C(F)F)n3ncc(C(=O)Nc4c(C)nn(Cc5c(Cl)cccc5Cl)c4C)c3n2)cc1 | 116* | 32 | x | x | x
Cc1c(C(=O)N2CCC(C)CC2)sc2ncnc(N(C)c3ccccc3)c12 | x | x | 90 | 1 | -10
O=C(CSc1nnc(-c2ccncc2)n1-c1ccc(F)cc1)NC(=O)NCc1ccco1 | x | x | 78 | 55*[fluorescence artefact?] | 68*[fluorescence artefact?]
Cn1ccnc1SCC(=O)Nc1ccc2nc(SCC(=O)NC3CC3)sc2c1 | -2 | 1 | 52 | 22 | 53*
COc1ccc(N2CCN(S(=O)(=O)c3ccc(C(=O)NCc4ccco4)cc3)CC2)cc1 | x | x | 116 | -7 | -5
O=C(CSc1ncnc2c1oc1ccccc12)Nc1ccccc1C(F)(F)F | 5 | 12 | 721*[fluorescence artefact?] | 29 | 23
Cc1nnc(NC(=O)CCC(=O)NCc2cccs2)s1 | x | x | 97 | -6 | -5
CSc1nc2ccccc2n1Cc1cccc(F)c1 | 0 | -26 | 93 | 75*[fluorescence artefact?] | 2
COc1ccccc1Cn1c(=O)c2ccccc2n2c(SCc3csc(C)n3)nnc12 | -1 | 3 | 125 | 1 | 1
O=C1CN(C(=O)COc2ccccc2)CCN1 | x | x | 85 | 0 | 1
Cc1ccccc1-n1c(SCC(=O)Nc2ccccc2)nc2nc3c(cc2c1=O)CCCC3 | -1 | -24 | x | x | x
COc1ccc(Cc2nc3ccc(S(=O)(=O)N4CCOCC4)cc3[nH]2)cc1 | x | x | 97 | -7 | 60*
Cc1nn(C(=O)Cn2ccc([N+](=O)[O-])n2)c(C)c1Br | 1 | -2 | x | x | x
COc1cccc(NC(=O)CSc2ncnc3c2oc2ccccc23)c1 | 10 | -17 | 373*[fluorescence artefact?] | 57*[fluorescence artefact?] | 64*[fluorescence artefact?]
O=C/C(=C\Nc1ccc(Cl)cn1)c1nc2cc(Cl)ccc2o1 | 48 | -6 | 40 | 56*[fluorescence artefact?] | 88*[fluorescence artefact?]
O=C(CSc1nnc2scc(-c3ccccc3)n12)Nc1nsc(-c2ccccc2)n1 | 5 | 6 | 218*[fluorescence artefact?] | 9 | 37
SMILES | Mac1 fbg enh | CD11b adhes inh | ERa SRC1 pot | ERb coact inh | ERa SRC1 inh
COC(=O)C1CCN(C(=O)Cc2ccc(Br)cc2)CC1 | -3 | 0 | 50 | 66*[fluorescence artefact?] | 55*[fluorescence artefact?]
COc1ccc(C(=O)CSc2nc(N)nc(SC)c2C#N)cc1 | 10 | -3 | 480*[fluorescence artefact?] | 23 | 21
CCOC(=O)c1c(NC(=O)CSc2nnc(-c3ccco3)o2)sc(C(C)=O)c1C | -9 | 59 | 156 | -3 | 10
CCC(=O)N1CCn2c1nc1ccccc12 | x | x | 91 | 55*[fluorescence artefact?] | 5
O=C(Nn1c(-c2ccc(F)cc2)nc2ccccc2c1=O)C1CCCCC1 | -5 | -2 | 97 | 7 | -1
O=C(Cn1ncn2c(cc3ccccc32)c1=O)NCc1ccco1 | 9 | -19 | 95 | 38 | 57*[fluorescence artefact?]
